pPAFAH FP inh: inhibitors of human plasma PAF acetylhydrolase (pPAFAH). Q13093. inhibition, % at 3.39 µM. AID 463082. recombinant pPAFAH, FP-rhodamine probe fluorescence polarization. 1.5% of 330,000 active;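 active means inhibition above the mean inhibition across the screen plus 3 SD, cut at about 25% in these data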;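 further: inhibitors block binding of the rhodamine activity-based probe so polarization drops; 0% = enzyme with DMSO and 100% = wells lacking pPAFAH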
PAFAH1B3 inh: inhibitors of human PAFAH1B3 | Q15102 | recombinant PAFAH1B3, FP-rhodamine probe, fluorescence polarization | inhibition, % at 3.39 µM | 0.28% of 340,000 active;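 active means inhibition above the screen-wide average of all tested compounds plus 3 SD, cut at about 25% in these data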;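 further: 0% = enzyme with DMSO only and 100% = wells lacking PAFAH1B3 protein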
Target sequence (Q15102 whole entry, looked up): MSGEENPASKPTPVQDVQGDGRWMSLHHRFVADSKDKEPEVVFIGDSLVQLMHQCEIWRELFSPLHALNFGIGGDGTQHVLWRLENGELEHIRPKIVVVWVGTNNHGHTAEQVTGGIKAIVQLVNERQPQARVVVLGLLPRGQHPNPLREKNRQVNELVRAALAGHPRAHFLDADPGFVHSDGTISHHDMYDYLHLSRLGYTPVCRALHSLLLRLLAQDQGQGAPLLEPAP
Rin1 Abl inh: human Rin1-Abl interaction inhibition; inhibition, % at 7.35 µM; 0.4% of 360,000 active; AID 588664; TR-FRET Rin1/Abl binding, biochemical; in the data active means inhibition above about 5%, passing the limit was not always enough
PAFAH1B2 inh: blocks human PAF acetylhydrolase 1b catalytic subunit 2 | AID 492953 | inhibition, % at 3.39 µM | P68402 | 1.2% of 340,000 active | recombinant PAFAH1B2, FP-rhodamine activity probe, fluorescence polarization;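 active means inhibition above the mean of all tested compounds plus 3 SD, cut at about 24% in these data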;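 further: 0% = enzyme with DMSO and 100% = wells lacking PAFAH1B2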
Target sequence (P68402 whole entry, looked up): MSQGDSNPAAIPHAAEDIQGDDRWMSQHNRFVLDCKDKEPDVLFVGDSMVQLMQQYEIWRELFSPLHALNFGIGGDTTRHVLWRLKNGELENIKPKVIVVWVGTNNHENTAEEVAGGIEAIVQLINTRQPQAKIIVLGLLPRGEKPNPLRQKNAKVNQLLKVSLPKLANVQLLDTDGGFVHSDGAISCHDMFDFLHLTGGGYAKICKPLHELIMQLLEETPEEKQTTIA
E coli Lon inh: E. coli protease La inhibition | inhibition, % at 7.94 µM | 0.42% of 360,000 active | purified E. coli Lon protease, fluorescence polarization | P0A9M0; in the data active means inhibition above about 13%, passing the limit was not always enough;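 further: 0% = enzyme with probe and DMSO and 100% = no enzyme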
PAFAH2 FP inh: PAFAH2 (human) inhibition; Q99487; recombinant PAFAH2, FP-rhodamine activity probe, fluorescence polarization; inhibition, % at 3.39 µM; 0.99% of 340,000 active; AID 492956;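 active means inhibition above the mean over all tested compounds plus 3 SD, cut at about 30% in these data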;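 further: inhibitors block probe labeling of enzyme so polarization drops; 0% = enzyme with DMSO and 100% = wells lacking PAFAH2 protein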
Rin1 Abl conf: confirmation of inhibitors of human Rin1-Abl interaction; TR-FRET Rin1-Abl binding, purified proteins; inhibition, % at 7.35 µM; shares compounds with Rin1 Abl inh; 49% of 1,300 active
GFP quencher: GFP fluorescence interference artifact; shares compounds with Rin1 Abl inh; inhibitors/quenchers counterscreen; inhibition, % at 6.75 µM; 8.5% of 1,300 active;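 further: ABL1-eGFP fusion protein alone without its partner RIN1-SBP; 0% = protein with vehicle and 100% = wells lacking protein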
GFP quench dose: quenches GFP in dose response, Rin1-Abl counter-screen; shares compounds with Rin1 Abl inh; IC50, µM; AID 602182; 230 tested, under 10 active; GFP fluorescence interference/quenching counterscreen; call rule not given here;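 further: ABL1-eGFP fusion protein alone without its RIN1 binding partner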
* marks the source's active call; other numbers are inactive results; . = no result shown. This is a sample that favours compounds with a hit; in the whole collection about 3.1% have one here. Unless noted, no stated cut-off is given here; in the data, active means inhibition above about 6.5%; inactive means the rest.

SMILES	pPAFAH FP inh	PAFAH1B3 inh	Rin1 Abl inh	PAFAH1B2 inh	E coli Lon inh	PAFAH2 FP inh	Rin1 Abl conf	GFP quencher	others
Cc1ccc2[nH]c(C(=O)NCCN3CCCC3)cc2c1	2	-4	0	0	21	-4	.	.
CC(C)c1ccc(NC(=O)CSc2nnc(CN3CCOCC3)n2C)cc1	1	6	18*	1	2	6	26*	1	GFP quench dose=>67
CCCc1cc(=O)oc2c(CN3CCCC3)c(O)ccc12	7	9	2	5	-7	5	.	.
NC(=S)N/N=C/c1ccc(-c2cccc([N+](=O)[O-])c2)o1	4	-2	-5	7	1	-2	.	.
O=C(NCC1CCCN1S(=O)(=O)c1cccs1)C(=O)Nc1ccccc1F (configuration not stated)	.	.	-2	.	-14	.	.	.
O=C(COC(=O)/C=C/c1ccc(F)cc1)NCc1ccc2c(c1)OCO2	4	1	0	5	10	4	.	.
O=C(Nc1cccc(F)c1)N1CCN(C(=O)c2ccco2)CC1	-2	10	-4	1	-2	-12	.	.
Nc1nc(NC2CCCC2)cc(=O)[nH]1	.	11	18*	3	-3	-3	24*	1	GFP quench dose=>68
NC(=S)NN=Cc1cc(-c2cccc(N)c2)ccn1	.	.	11*	.	0	.	14*	5
CCn1c(C)nc2cc(C(=O)N/N=C/c3ccc(O)c(O)c3O)ccc21	.	-3	45*	4	9	8	53*	23*
NS(=O)(=O)c1ccc(CCNC(=O)c2cc3ccccc3oc2=O)cc1	5	1	-4	4	0	4	.	.
CCOC(=O)C1CCCN(C(=S)NC(=O)c2cc(Br)ccc2Cl)C1 (configuration not stated)	.	3	3	0	-11	3	.	.
CSc1ccccc1NC(=O)c1ccccn1	-4	11	1	4	-4	-4	.	.
CCC(C)(C)n1nnnc1C(c1cccnc1)N1CCCc2ccccc21 (configuration not stated)	-2	0	43*	4	-1	7	48*	-1	GFP quench dose=>67
CCOc1ccccc1N(C(=O)c1snc(C(N)=O)c1N)C(C(=O)NCC1CCCO1)c1ccc2ncccc2c1 (configuration not stated)	0	1	21*	4	5	-6	29*	-1	GFP quench dose=>68
CCCc1cc(=O)[nH]c(SCC(=O)NC2CCCCCCC2)n1	3	4	9.1*	17	2	5	1	-1
CC(=O)c1sc(NC(=O)c2ccc(Br)o2)nc1C	3	9	12*	1	1	6	-4	1
COC(=O)C1Sc2[nH]c(=O)sc2C(c2ccc(Cl)cc2)C1C(=O)OC (configuration not stated)	1	-3	0	5	0	19	.	.
COc1cccc(CC(=O)Nc2ccc(S(=O)(=O)N3CCCCC3)cc2)c1	-1	3	8.9*	0	-2	4	5	0
COc1ccc(S(=O)(=O)Nc2ccc3c(c2)C(=O)N([C@H](C)CO)C[C@@H](C)[C@@H](CN(C)S(=O)(=O)c2ccc(Cl)cc2)O3)cc1	7	2	1	17	-7	4	.	.
Cc1nc2ccc(S(=O)(=O)NC(C(=O)NC3CCCC3)C(C)C)cc2s1 (configuration not stated)	0	4	-2	0	-4	-4	.	.
CCOc1nc(Nc2ccc(OC)cc2)nc(OCC)n1	5	-3	9.2*	-4	-3	-5	3	-1
Cc1ccc(NC(=O)CN2CCN(C(=O)C3CC3)CC2)c(F)c1	.	.	-1	.	-6	.	.	.
CCNC(=O)N1CCC(n2nccc2NC(=O)CCCc2ccccc2)CC1	7	0	0	5	-11	4	.	.
NC(=O)NC(=O)COC(=O)/C=C/c1cccc(Br)c1	-2	-2	0	1	-1	1	.	.

Source: PubChem BioAssay (The Scripps Research Institute Molecular Screening Center)
